Compound activity from PubChem BioAssay.
LGR2 inh: inhibitors of bursicon-induced Drosophila LGR2 receptor cAMP signaling; HEK293 LGR2, CRE-luciferase, bursicon-stimulated, 4 h; inhibition, % at 9.99 µM; 380,000 compounds, 0.35% hits; AID 720647;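 active = drop in luminescence signal, shown as inhibition above about 50% in the replicate tests, limit read from the data, passing the limit was not always enough; inconclusive = probably only some replicates passing the limit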;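 note: agonist challenge used bursicon conditioned medium at about half maximal strength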
EWS-Fli block: EWS/Fli transcriptional activity inhibition; inhibition, % at 12.6 µM; AID 651661; A673 NR0B1-luciferase reporter, viability-normalised; 350,000 compounds, 0.67% hits;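 active = mean inhibition of at least 50% after viability correction, with every replicate also passing that limit; inconclusive = mean reaches 50% but only one of two replicates passes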;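 note: firefly luciferase signal divided by Alamar Blue viability fluorescence both relative to DMSO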
TROY signal inh: inhibitors of TROY-dependent NF-kB signaling. Q293 LMP1-TROYcd NF-kB luciferase reporter, 4 h. inhibition, % at 10 µM. 360,000 compounds, 0.98% hits. AID 1347056;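 active = compounds whose plate-normalised and pattern-corrected inhibition of the luciferase reporter signal at the single screening dose is 50% or more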
PAX8 reporter: PAX8 transcriptional activity inhibition | AID 652154 | RMG-I TPO-luciferase reporter, SteadyGlo, 24 h | 360,000 compounds, 1.2% hits | inhibition, % at 12.6 µM;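 active = mean replicate inhibition at least 60% with every replicate also reaching 60%; inconclusive = only one of the two criteria is met; inactive = mean below 60% and not all replicates reaching 60%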;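 note: luciferase light reporting Pax8 driven TPO promoter activity; plate controls were median of neutral control wells for no effect and mitoxantrone controls for full effect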
TWEAK-Fn14 inh: inhibitors of TWEAK-Fn14 interaction signaling | TWEAK-stimulated Fn14 reporter cells, luciferase luminescence, 8 h | 360,000 compounds, 2% hits | inhibition, % at 10 µM; in the data active = inhibition above about 50%
EBV LMP1 NFkB: Epstein-Barr LMP1 NF-kappaB reporter inhibition; LMP1-induced NF-kappaB luciferase reporter cells, luminescence; inhibition, % at 12.5 µM; 350,000 compounds, 0.69% hits; in the data active = inhibition above about 41%; inconclusive = no clear call, values can overlap the other calls;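 note: 0% = neutral control wells and 100% = reference inhibitor control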
The depositor's hits bear a star; ? = inconclusive; / = not tested or not shown. In the library only some 3.2% were active in any assay of this set; here they are far more common.

SMILES | LGR2 inh | EWS-Fli block | TROY signal inh | PAX8 reporter | TWEAK-Fn14 inh | EBV LMP1 NFkB
CSc1ccc(S(=O)(=O)N2CCC(C(=O)NCCCn3ccnc3)CC2)cc1 | -2 | / | -11 | -11 | 83* | -3
CCN1[C@@H]2c3ccc(C4=CCCCC4)c(=O)n3C[C@@H]2[C@@H](CO)[C@@H]1C(=O)OC | 0 | -6 | / | -71 | / | /
Cc1nc([N+](=O)[O-])c(Br)n1CC(=O)c1ccc(Cl)cc1 | / | / | 23 | / | 46 | 11
COc1cccc(S(=O)(=O)N2CCCCN3[C@H](CO)[C@@H](c4ccc(C#CC5CC5)cc4)[C@@H]3C2)c1 | 16 | 8 | / | -8 | / | /
C[C@H]1CCCCO[C@H](CN(C)C(=O)Nc2ccc(C(F)(F)F)cc2)[C@@H](C)CN([C@@H](C)CO)C(=O)c2cc(NS(=O)(=O)c3ccccc3)ccc2O1 | 8 | 20 | / | 79* | / | /
COc1ccccc1/C=N/Nc1nncc2ccccc12 | -32 | -97 | -32 | -142 | -47 | -5
CCCCCCCCn1ccc(=N)cc1 | 12 | 15 | 0 | 7 | -6 | 15
CC(=O)Nc1cccc(-c2cnc(N)c(C(=O)c3cccnc3)n2)c1 | / | / | 38 | / | 82* | 49*
CCCc1cc(N2CCOCC2)n2ncc(-c3ccccc3)c2n1 | -12 | -34 | 52* | -61 | 58* | -3
O=C1CN(S(=O)(=O)Cc2ccccc2)C[C@H]2[C@@H](c3ccc(C#Cc4ccccc4)cc3)[C@@H](CO)N12 | 7 | -11 | / | / | / | /
COc1ccccc1NC(=O)c1cc2cc(Br)ccc2cc1O | 45 | -6 | 38 | ? | 67* | -1
C=C1C(=O)C2=CC1CCC(=O)C1(C)CCC(OC(C)=O)C(C)(C)C1CC2O (stereo not given) | 103* | 57* | 46 | 105* | 101* | ?
CC=Cc1ccc2n(c1=O)C[C@H]1[C@H](CO)[C@@H](C(=O)NCC3CC3)N(CC3CCOCC3)[C@@H]21 (mixture of isomers) | 11 | -3 | / | -4 | / | /
CC(=O)c1c(C)n(-c2ccc(C)cc2C)c2ccc(O)cc12 | 21 | 6 | 22 | 12 | 58* | 23
Cc1ccc(-c2cnc3c(c2)C(=O)N([C@H](C)CO)C[C@H](C)[C@H](CN(C)C(=O)c2cccnc2)O3)cc1 | 17 | -2 | / | / | / | /
C[C@H](CO)N1C[C@H](C)[C@@H](CN(C)C(=O)Nc2ccccc2)Oc2cc(C#CC3(O)CCCC3)ccc2S1(=O)=O | 7 | 24 | / | / | / | /
CCCNC(=O)C[C@H]1C[C@@H]2c3cc(NS(=O)(=O)c4ccc(OC)cc4)ccc3O[C@@H]2[C@H](CO)O1 | 7 | 2 | / | -10 | / | /
Cc1noc(C)c1S(=O)(=O)Nc1ccc2c(c1)CC(=O)N([C@@H](C)CO)C[C@@H](C)[C@H](CN(C)Cc1ccc(Cl)c(Cl)c1)O2 | 23 | 17 | / | 88* | / | /
CO[C@@H]1CN(C)C(=O)c2cc(NC(=O)C3CC3)ccc2OC[C@@H](C)N(Cc2ccncc2)C[C@@H]1C | -8 | 0 | / | -8 | / | /
Clc1ccc(-c2nnc(CSc3nnc(-c4cccs4)n3Cc3ccccc3)o2)cc1 | 20 | 17 | 48 | 10 | 64* | 24
COCC#Cc1cnc2c(c1)C(=O)N([C@@H](C)CO)C[C@H](C)[C@@H](CN(C)C(=O)NC1CCCC1)O2 | 8 | -9 | / | / | / | /
CC(=O)NC(C)c1ccc(Cl)c(Cl)c1 (stereo not given) | 12 | / | 19 | / | 22 | 4
CC(C)CNC(=O)Cn1c(=O)c2c(ncn2CC(C)C)n(Cc2ccccc2)c1=O | 7 | -5 | 4 | -2 | 6 | -11
COc1ccc(S(=O)(=O)N(C)C[C@H]2Oc3cc(C4=CCCC4)ccc3S(=O)(=O)N([C@H](C)CO)C[C@H]2C)cc1 | 6 | 23 | / | / | / | /
COc1ccc(N/C=C2\CCc3ccccc3C2=O)cc1 | 81* | 43 | 70* | 58 | 87* | 24
SMILES | LGR2 inh | EWS-Fli block | TROY signal inh | PAX8 reporter | TWEAK-Fn14 inh | EBV LMP1 NFkB
CO[C@H]1CN(C)C(=O)c2ccc(NS(=O)(=O)c3ccccc3)cc2OC[C@H](C)N(Cc2nccs2)C[C@H]1C | 4 | 8 | / | / | / | /
COc1ccc(NC(=O)N2C[C@@H]3N[C@H](C2)C3c2ccc(-c3cccc(F)c3)cc2)cc1 (stereo not given in full) | -1 | 14 | / | -7 | / | /
CCOc1cc(/C=N/NS(=O)(=O)c2ccccc2)ccc1OS(=O)(=O)c1ccc(C)cc1 | / | / | -3 | / | -55 | 1
c1ccc(CNc2nc(NCCc3ccncc3)c3sccc3n2)cc1 | 20 | 16 | 43 | 70* | 28 | /
Cc1ccc(-c2cc(-c3ccccc3)no2)c(O)c1 | ? | / | 53* | -49 | 76* | 3
CO[C@@H]1CN(C)C(=O)c2ccc(NC(=O)Nc3cc(F)ccc3F)cc2OC[C@H](C)N(C(=O)c2cnccn2)C[C@H]1C | 6 | -6 | / | / | / | /
COc1ccccc1/C=C/C(=O)/C=C/c1ccccc1O | -22 | 43 | -16 | 43 | 88* | -13
C[N+](C)(C)CCC(=O)N1C/C(=C/c2ccccc2)C(=O)/C(=C\c2ccccc2)C1 | 9 | 58* | 10 | -30 | 28 | -42
CCCNC(=O)[C@@H]1[C@@H](CO)[C@@H]2Cn3c(ccc(C4=CCCC4)c3=O)[C@@H]2N1Cc1ccccc1 | 4 | 9 | / | 29 | / | /
O=C(C1CCN(S(=O)(=O)c2cccc3cccnc23)CC1)N1CCN(c2ccc(Cl)cc2)CC1 | 2 | 12 | 41 | 16 | 51* | 24
CS(=O)(=O)N1CC2(C1)[C@@H](c1ccccc1)[C@H](CO)N2C(=O)C1CCC1 | -3 | / | / | / | / | /
O=C(Nc1cccn(Cc2c(Cl)cccc2Cl)c1=O)c1ccccc1Cl | 14 | / | -11 | -7 | 15 | 19
O=C(OCC(=O)N1CCCC1=O)c1nc(Cl)c(Cl)c(Cl)c1Cl | -13 | 4 | 56* | 0 | 91* | -32
C=CCN1c2ccccc2[C@]23C[C@@H](C(=O)OC)N(C(=O)OCC)C2=NC(C(=O)OC)=C(C(=O)OC)[C@H]13 | 2 | 6 | 4 | 1 | 18 | -7
COc1ccc(S(=O)(=O)Nc2cccc3c2O[C@H](CN(C)C(=O)Nc2cccc4ccccc24)[C@@H](C)CN([C@H](C)CO)C3=O)cc1 | 6 | 4 | / | / | / | /
CSc1nnc(N(CCC#N)CCC#N)s1 | / | / | -6 | / | -6 | -4
CCC(C)n1c(NC(=O)c2ccccc2)c(C#N)c2nc3ccccc3nc21 (stereo not given) | -7 | / | 58* | / | 42 | 12
CCOC(=O)c1c(C)[nH]c(C(=O)N/N=C\c2ccccc2O)c1C | -34 | -65 | -34 | -52 | 12 | 52*
COc1ccc(/C=C/c2nc3ccccc3n2C)cc1 | 96* | 81* | 48 | 88* | 76* | 54*
COc1ccccc1NC(=O)c1ccccc1NS(=O)(=O)c1cccs1 | 11 | 6 | 18 | 22 | 6 | 1
